A selection: hits, their analogues and other compounds. The true share with any hit is near 1.3%.
BCLXL inh – blocks human Bcl-xL binding to Bim BH3 peptide. 320,000 compounds, 0.7% hits. GST-Bcl-xL / FITC-Bim BH3 peptide fluorescence polarization. inhibition, % at 10.9 µM. AID 2129. Q07817;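 active = inhibition above the mean of all tested compounds plus 3 SD, cutoff set per campaign, cut at about 30% in these data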;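 also: 0% = DMSO wells and 100% = unlabeled Bim-BH3 peptide competitor; inhibitors lower millipolarization by displacing the labeled peptide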
MEX-5 binding – C. elegans MEX-5 TCR-2 RNA binding activity | 300,000 compounds, 0.38% hits | Q9XUB2 | activity score (negative = inhibition of binding), % at 10 µM | MEX-5/FITC-TCR2 RNA binding, fluorescence polarization; stronger effect = lower value | AID 1832;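 active = inhibition past about -25% in most replicates, and total fluorescence under double the plate's negative control median, limit read from the data; inconclusive = replicates evenly split on the limit, or fluorescence at least double controls; inactive = too little inhibition in most replicates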;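 also: 0% = DMSO and -100% = 5 µM competing unlabeled TCR2 RNA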
E coli Lon inh – E. coli protease La inhibition; P0A9M0; purified E. coli Lon protease, fluorescence polarization; inhibition, % at 7.94 µM; 360,000 compounds, 0.42% hits; AID 602123; in the data active = inhibition above about 13%, passing the limit was not always enough;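 also: 0% = enzyme with probe and DMSO and 100% = no enzyme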
Target sequence (P0A9M0 whole entry, looked up): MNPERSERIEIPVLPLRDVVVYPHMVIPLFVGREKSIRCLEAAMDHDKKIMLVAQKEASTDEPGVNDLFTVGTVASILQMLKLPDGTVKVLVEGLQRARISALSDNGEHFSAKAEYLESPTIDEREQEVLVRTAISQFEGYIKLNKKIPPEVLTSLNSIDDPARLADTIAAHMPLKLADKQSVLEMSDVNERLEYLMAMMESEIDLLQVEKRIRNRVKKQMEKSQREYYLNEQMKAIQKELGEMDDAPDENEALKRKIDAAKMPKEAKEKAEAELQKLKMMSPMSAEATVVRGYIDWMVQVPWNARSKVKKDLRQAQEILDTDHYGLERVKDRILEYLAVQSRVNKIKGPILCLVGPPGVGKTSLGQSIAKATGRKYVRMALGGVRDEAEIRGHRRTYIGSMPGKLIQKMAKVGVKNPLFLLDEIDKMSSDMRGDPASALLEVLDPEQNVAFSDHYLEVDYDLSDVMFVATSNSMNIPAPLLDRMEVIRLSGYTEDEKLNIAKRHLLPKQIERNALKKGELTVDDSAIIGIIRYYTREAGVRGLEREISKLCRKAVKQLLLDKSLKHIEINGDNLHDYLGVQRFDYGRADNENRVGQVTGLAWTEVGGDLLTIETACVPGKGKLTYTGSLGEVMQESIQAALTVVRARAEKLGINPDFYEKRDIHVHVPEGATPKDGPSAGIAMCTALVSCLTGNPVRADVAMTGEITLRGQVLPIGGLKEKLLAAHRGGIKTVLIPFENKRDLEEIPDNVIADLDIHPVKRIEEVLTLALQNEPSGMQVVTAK
GLD-1 TGE inh – GLD-1-TGE RNA interaction inhibition (C. elegans); Q17339; purified GLD-1 + fluorescein TGE RNA, fluorescence polarization; inhibition, % at 5.96 µM; 320,000 compounds, 0.44% hits; AID 2280;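 active = percent inhibition above a per-plate cutoff, the plate mean of test compounds plus 3 SD, cut at about 30% in these data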;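 also: 0% = DMSO wells with GLD-1 and probe and 100% = wells lacking GLD-1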
EBV gp42 inh – inhibitors of Epstein-Barr virus glycoprotein 42; Fluorescence polarization binding assay, mP read-out; Q1HVG2; 220,000 compounds, 0.42% hits; inhibition, % (tested at 21.74 µM); in the data active = inhibition above about 50%
eLon confirm – E. coli Lon inhibition confirmation; shares compounds with E coli Lon inh; purified E. coli Lon, fluorescence polarization; inhibition, % at 7.94 µM; 1,400 compounds, 31% hits; AID 602230; in the data active = inhibition above about 16%;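 also: 0% = enzyme with probe and DMSO and 100% = no enzyme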
Starred values were filed as active, the others as inactive; ? = inconclusive; / = no result shown; + = active, no number.

SMILES	BCLXL inh	MEX-5 binding	E coli Lon inh	GLD-1 TGE inh	EBV gp42 inh	eLon confirm
O=C(CC1SC2=NCCN2C1=O)Nc1ccc(Cl)cc1 (configuration not stated)	3	2	-6	6	-14	/
O=C(CO/N=C/c1ccc(OC(F)F)cc1)N1CCc2ccccc21	3	1	-7	4	-24	/
Cc1cc2cc(CN3C(=O)c4ccccc4C3=O)ccc2n1C	10	0	25*	17	-7	14
CCSc1nnc(-c2ccccc2N=Cc2c(C)[nH]n(-c3ccccc3)c2=O)c(=O)[nH]1	13	-1	0	1	-10	/
O=C(OCc1ccccc1)c1c(-c2ccccc2)oc2c1C(OCCO)CCC2 (configuration not stated)	/	/	8	/	/	/
CCOC(=O)c1sc2nc3c(SCCC#N)cc(C(=O)c4cc(F)ccc4O)cn3c(=O)c2c1C	-2	5	-22	-4	-61	/
CC(=O)Nc1nc(C)c(-c2csc(Nc3cccc(C(C)=O)c3)n2)s1	3	2	-13	-4	/	/
Cc1ccc(-c2nnc(N3CCN(C(=O)Cn4c(=O)n(C)c5ccccc54)CC3)c3ccccc23)cc1	5	1	24*	0	-6	2
CCOc1nc(N2CCCCC2)nc(-n2cc(-c3ccccc3)nn2)n1	4	-1	16*	7	-8	-1
O=C1C(Cc2c[nH]c3ccccc23)NC(=S)N1C1CCCCC1 (configuration not stated)	-4	0	-5	0	-19	/
Cc1ccc(S(=O)(=O)N2CCOCC2)cc1C(=O)N1CCC(Cc2ccccc2)CC1	5	-1	-7	-1	/	/
S=C(Nc1ccc(N2CCOCC2)cc1)Nc1ccc2nc(-c3ccco3)c(-c3ccco3)nc2c1	188*	-1	43*	129*	111*	84*
CCCNC(=S)Nc1ccc2nc(-c3ccccn3)c(-c3ccccn3)nc2c1	16	-7	19*	13	-15	-3
Cn1nc(C(=O)OCC(=O)Nc2cc(Cl)ccc2C#N)c2ccccc2c1=O	0	/	-2	3	/	/
O=C(NC1CC1)C1Nc2ccc(OC(F)(F)F)cc2C2C=CCC12 (configuration not stated)	4	0	-1	4	/	/
O=C1c2cccc3c(O)ccc(c23)C(=O)N1c1ccc(Cl)cc1	+	-41*	+	+	/	+
Cc1nnc(NC(=O)C(C)Sc2nnc(CNC(=O)c3ccccc3F)n2C)s1 (configuration not stated)	-1	2	-1	2	/	/
CC(Sc1ccc(S(=O)(=O)N(C)C)cn1)C(=O)NC1CCCC1 (configuration not stated)	5	/	25*	6	/	-34
Cc1cc(C)cc(S(=O)(=O)c2cn(C)c3cc(N4CCN(C)CC4)c(F)cc3c2=O)c1	1	0	-6	1	/	/
COc1cc(OC)cc(C(=O)OCc2cc3ccccc3[nH]c2=O)c1	6	2	23*	4	-1	-4
O=C(CCN1C(=O)S/C(=C\c2ccccc2)C1=O)Nc1ccc(O)cc1C(=O)O	3	-7	19*	-3	/	5
CCN(CC)c1ccc2cc(-c3nnc(-c4ccccc4)o3)c(=O)oc2c1	-6	?	-434	-140	21	/
CCCS(=O)(=O)NC(=O)C1(C)CCN(C(=O)C2(c3ccc(Cl)cc3)CCCC2)C1 (configuration not stated)	/	/	12	/	/	/
CCOc1ncccc1C(=O)OCC(=O)Nc1cc(S(=O)(=O)N(CC)CC)ccc1C	2	2	13*	0	-1	-2
CCCC(=Nc1ccccc1)C1=C(O)C(C(=O)OC)C(C)(C)CC1=O (configuration not stated)	1	0	-7	-1	-9	/
SMILES	BCLXL inh	MEX-5 binding	E coli Lon inh	GLD-1 TGE inh	EBV gp42 inh	eLon confirm
Cc1ccc(S(=O)(=O)NCc2ccc3c(c2)cc(C)n3C)cc1	15	4	16*	25	-2	-2
Cc1ccc(NS(=O)(=O)c2c(C)[nH]c(C)c2C(=O)N2CCCC2)cc1Cl	1	0	1	0	/	/
O=C1N(c2cccc(Cl)c2)C(c2ccccc2)N2CCCN12 (configuration not stated)	3	1	-20	-4	-21	/
Cc1ccc(NC(=O)CC2SC3=NCCCN3C2=O)c(C)c1 (configuration not stated)	110*	-9	64*	82*	5	17*
Cc1cc(C)c(S(=O)(=O)Cc2ccccc2)c(Cl)n1	5	1	2	-3	/	/
CC(C)OC(=O)c1cc2c(ccn2C)n1CC(=O)N(Cc1ccccc1)c1ccc(F)cc1	9	-1	12	25	20	/
Cc1ccc2c(c1)c1c(n2CC(O)CNC2CCCCC2)CCCC1 (configuration not stated)	8	-5	28*	-1	4	6
CCCCN(C(=O)NC(=O)Nc1ccccc1OC)S(C)(=O)=O	2	2	20*	-10	-12	5
CCC(C)Sc1cccc(-c2nc3ccc(C)cn3c2NC2CCCCC2)c1 (configuration not stated)	2	3	8	-13	/	/
Cc1ccccc1Nc1nc(N)[nH]c(=O)c1N=O	/	/	26*	/	/	-6
Cc1ccc(OCCNC(=O)Cc2ccc(S(=O)(=O)N3CCOCC3)s2)cc1	-1	4	-8	8	/	/
COc1ccccc1-c1ccc2c(c1)C(C)(Cc1ccc(F)c(Cl)c1)C(=O)N2 (configuration not stated)	/	/	16*	/	/	-8
CCN1C/C(=C/c2sccc2C)c2nc3ccccc3c(C(=O)O)c2C1	16	-9	-1	12	-5	/
COc1ccc(-c2cn[nH]c2-c2ccc(OCC(=O)NN)cc2O)cc1	/	-11	3	/	/	/
Cc1cc2cc(CNC(=S)Nc3ccc(OC(F)F)cc3)ccc2n1C	14	0	15*	10	-3	1
CC(C)c1ccc(C(=O)N2CCCCC2c2cc(C(=O)NCc3cccnc3)no2)cc1 (configuration not stated)	/	/	0	/	/	/
CC(=O)Nc1cccc(-c2ccnc3c2CC(C)(C(=O)NCC2CC2)O3)c1 (configuration not stated)	/	/	47*	/	/	-5
CCOC(=O)CSc1nc(N)c(C#N)c(-c2ccc(OCC)cc2)c1C#N	-3	-3	-11	-3	-24	/
CCC/C(=N/NC(=O)c1nnn(-c2nonc2N)c1CN1CCCCC1)c1ccccc1	2	0	13*	2	/	-15
COc1cc2oc(=O)cc(CN3CCN(C(C)=O)CC3)c2cc1Cl	/	/	31*	/	/	24*
O=C1[C@H]2[C@@H](c3ccccc3)N[C@]3(CCCN(Cc4ccco4)C3=O)[C@H]2C(=O)N1Cc1ccccc1	/	/	96*	/	/	-4
O=c1[nH]c(=S)[nH]c2c1C(c1ccc(Br)cc1)c1c([nH]c(=S)[nH]c1=O)O2	39*	-71*	32*	2	/	-49
C=CCOc1ccc(CNCC2CCCO2)cc1 (configuration not stated)	5	0	54*	-2	/	5
CN1CC=C2C(C#N)=C(N)C(C#N)(C#N)C(c3ccsc3)C2C1 (configuration not stated)	106*	?	60*	70*	24	32*
O=C(NCCCNC(=O)c1cccnc1)c1ccc(Cl)cc1	2	-1	7	1	/	/
Cc1ccc(-c2nc3ncccc3o2)cc1NC(=O)c1cccnc1	4	-1	31*	7	-26	-8

High-throughput results deposited in PubChem by several laboratories.
